The text below walks through data of PubChem BioAssay AID1347426 (Functional Genomics Laboratory (NCATS/FGL), 2020).

Among all 31,000 sequences or so, about 1,400 (4.5%) were called active. Many of the other results were omitted from the sample, so actives are more common in it than they were. Values without a mark were called inactive.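 The calls were made as follows: active = median seed-adjusted z-score above 1 or below -1; inactive = the rest.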

A short description of this assay: Novel Modifiers of Survival Motor Neuron (SMN) Protein: Gene Identification via Genome-wide siRNA Screen.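 Also: luminescence tracks full-length SMN protein made from the SMN2 reporter.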 Conditions: HEK293T SMN2-luciferase reporter, siRNA knockdown, 72 h; actives lie on both sides. The method, boiled down:
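HEK293T cells stably carrying an SMN2 promoter/splicing cassette–luciferase reporter were reverse-transfected with 1 pmol siRNA per well (druggable-genome library, 3 siRNAs per gene) and grown 72 h at 37 °C. Luminescence, normalized to negative-control siRNA and log10-transformed, was scored as MAD.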
Background: A reporter such as luciferase makes a cellular process visible.
Turning to AGCUCUACAUUGGCGAUGATT against DUPD1, the median seed-adjusted z-score is -0.406. Under GGUCACCACUUGCAAGCUATT against ANG stands -0.481; under GAGUUUAAUCUGAUUGAUATT against MOBKL1B, 0.31. Under CUACUGUGGGUGUCGCAUATT against UQCRFS1 stands -1.28 (active); under GCAGGGCAUUUAUGGGACATT against KRT79, 0.338.

As for AAUGGAACCUGUAAGUGUATT against GCN5L2, the median seed-adjusted z-score is 0.013. Under GGACUUACGUGGAAGUAGATT against PLCB1 stands 0.0735.

As to GGCAAGAGCUUGUAUCCAATT against CCNG1, the median seed-adjusted z-score was 0.131.

Take GACCCGGUAUAUGAACUCATT against UCP3: the median seed-adjusted z-score is 1.23 (active). Regarding CCCAUAUUCGGAUCCAGAATT against PTPN6, the median seed-adjusted z-score was -0.515. Under AACCCUUUGUGGAACACCATT against PSMB4 stands -0.16; under CGACAAUUCUUCUAGACAATT against TTC3, -1.17 (active); under CCCGGUCACUUCUGAGAAATT against ZNF696, 0.17. Take GCAGGGUGCACAUAUCAUUTT against VNN3: the median seed-adjusted z-score was 0.343. Under ACCGCUAUGUCUACAUGUUTT against FADS6 stands -0.637; under GCUGUUACCUCGACGAGUATT against TSC2, 1.11 (active); under CGAACGAAGAAGAGCCGAATT against NFATC2, 0.183.

Take GUCUAAAUCUCGUUCCAAATT against SRrp35: the median seed-adjusted z-score is -0.0574. Under GGAUUUCUCAUGGAAGUUUTT against CUTC stands -0.377. In the case of CUAUAAUUCCAGAGCAUAATT against KLF5, the median seed-adjusted z-score was -0.338.

Turning to GGUUUCAAGAUAACCCAAATT against POU2F3, the median seed-adjusted z-score is -1.53 (active). In the case of GCUGUGCGUUCUUCACAAATT against RAB17, the median seed-adjusted z-score was 0.473.

CGACAAGAUCAAAUACCCATT against LZTR1: the median seed-adjusted z-score was 0.293. With CGAUAUCUUCACCACAUUATT against KCNJ6, the median seed-adjusted z-score was -1.6 (active).

Consider AGCGCAUGAUUGACAGUGATT against CACNG1, for which the median seed-adjusted z-score was -0.452. Next, GCAAAACAGCGGCAGAACATT against ATP8B2: -0.268. In the case of CCGUAUGAAUGUAAGUAUUTT against ZNF441, the median seed-adjusted z-score was 0.578. Under CGGAUUUGUUGCUAAAUGATT against PCDHB8 stands 1.15 (active); under CAAGGUGUUUUACCUGAAATT against YWHAH, -0.125. For the sequence CCUUACCUGUAAACAGAGATT against ESR2, the median seed-adjusted z-score is -1.1 (active). Under GAAAAACGGUGACCGUCAATT against MYO9B stands -0.0287; under GGUGCUGGAGUUAAUCUUATT against TP53I3, 0.244; under AGGCCUUUCUUACCCAGAATT against MAP2K1, 0.942.

Take GCUCAGAAGCAGUAAUGCATT against PQBP1: the median seed-adjusted z-score was -1.12 (active).

Turning to GCCUGAUAACGUAAUAACATT against ARSA, the median seed-adjusted z-score was 0.0938.

GUAUGUCACCUAUCACUGUTT against SLC25A38: the median seed-adjusted z-score was 0. Next, UGGUCCGACUGGUACGACATT against TAC1: 0.0499; CCAAGAUGAGUAUAAAACATT against HRC: 1.06 (active); GUAUACUCCAGAACAAGUATT against ALDOB: -1.34 (active). Next, UGUUAAGCUUCAUCAGUAUTT against MRGPRX1: -0.188. On to GAACUUGUCUUGCGCAAAATT against ZEB1, for which the median seed-adjusted z-score was -0.163. Next, GCCGUUUGACCAUACAUUATT against SNTB1: 0.488; GCACGGUAAUUUUGACAGUTT against CD302: 0.0818; CCAGUUCUUUAGGAUCUAUTT against GPR141: -0.777. Under ACCCAACUCUUACUCUUAATT against RNF7 stands -1.18 (active); under CACGGUCUGUUCUCAGAUUTT against MXD4, 0.688; under CAGAAUAAAUCACACCCUATT against INSL3, -0.037. Take GAGACCUAACUGUACGUGATT against TSG101: the median seed-adjusted z-score was 1.48 (active). On to GCAGAGCGGGUUAAAAUGATT against DNAJC2, for which the median seed-adjusted z-score was -0.0357.

GAAUUGUUUUAGCUAACGATT against PGM2: the median seed-adjusted z-score was 0.355. Under GAGCAACAGUCACCAGAUATT against MAT2A stands -1.9 (active); under CCACGCACAUACUAUCAAATT against HIVEP1, 0.532. With CGACAUCAGCUGAUAAUCATT against NPY1R, the median seed-adjusted z-score is 0.76. Regarding UGGGAGAAGUACAACAAUATT against FAM12A, the median seed-adjusted z-score is 0.08.

Take GGACUUACCUCAAUCAGAUTT against ZDHHC13: the median seed-adjusted z-score is -0.381. Under GGAGGUCAUUAAAACACCATT against HADH stands 1.11 (active). Next, AGAGGCUGCGGUUCAAAGATT against PTP4A3: 0.354. As for CAGAAGACCUGGUGCCCUATT against SPI1, the median seed-adjusted z-score was 0.384. Next, GGAUGAACCCAAUCCCAAUTT against UBE2A: 0.306; CGAAAGAGGCAAAUAUGAATT against CBX3: -0.893. In the case of GCAUCGUCACUGUCAUGAATT against ITPR3, the median seed-adjusted z-score was -1.28 (active). Take GGUCAUAGGUUUUGGAUCUTT against HIATL1: the median seed-adjusted z-score is 0.327. Next, GCACAAUUGAAAACUUCAATT against CYSLTR2: 0.0461. Regarding GGAAUAUGCAUAUCAUGGATT against LNPEP, the median seed-adjusted z-score is -0.386. As for CCUCGAUUCUUAAAGACGATT against RELN, the median seed-adjusted z-score is 0.207. Under ACACUCUUGUGGUCAAGAATT against HNRNPC stands -2.15 (active); under AAAUGUAACCUUUUGCUUUTT against DAD1, -0.45.

Take GCGAGCCGCUUAUGUGGAATT against TCF21: the median seed-adjusted z-score is -0.15. As for GAGGGACUAUUUCACGAAATT against PARD3B, the median seed-adjusted z-score is 0.306.

For AGGUUUCAGUGGUUUGGAUTT against COL1A1, the median seed-adjusted z-score was 0. Under GAAACAGUGCUGAAGCCUUTT against RYBP stands 0.831. Next, GCAAUUGUCUGAUUAAUCATT against MB: 0.504; GACUCAAUGGUUUGCAUUATT against CTDP1: -2.29 (active); GAAAACCGCAGAUAAAGUATT against NFRKB: 0.787. Next, CGGCUUGAAUUUGAUCUAUTT against AASDHPPT: 0.64. For AUCCUUCCCUGAAUCAUCATT against KLRC2, the median seed-adjusted z-score is -0.472. Under CAGAUAUGAUUGGUGUAAATT against CABP1 stands -0.192; under CCCUCGACAGAGUCAGUUUTT against NPC1, -0.195; under GUGUCGUCGUAGAAAGAGATT against WEE1, -4.05 (active). As for GGAUCGAACCCAUGGAUCATT against ROCK2, the median seed-adjusted z-score was -0.149. Turning to GCAUUACAGUCUGAAUUGATT against PTPDC1, the median seed-adjusted z-score is -0.191. As for CGUCAGUGCUUCGCAUACATT against ZBTB45, the median seed-adjusted z-score is 0.

Turning to GGAUGCUUCUGAAUAGAAATT against BIRC7, the median seed-adjusted z-score is -1.44 (active).

Regarding GUCUUUAGCUGACCUGAAUTT against DMD, the median seed-adjusted z-score is -0.626. Under GCAAGAGAAUUAGAUCAGATT against SLC16A12 stands 0.0219; under GGAAAUUGACUUUCUAAAATT against KRT84, -0.645; under CGUCAUCAGACUCAAUGAATT against 12-Sep, 0.286. Next, CAAUGAAUUUUUCCGAAGATT against ITGA10: 0.378; GUGUCUGGAUUUUCACUGATT against F11: -0.0319; GGAUCAGUUUGACAGUUUUTT against RNPEP: -0.236. Next, CAAAGGAUGUCAUUCGUAATT against CKAP5: -1.87 (active); CGCCUCAACCUGAUCAUCATT against ENPP7: -0.478. Take UGAUUUACCUGAGCUGUAATT against GSTT2: the median seed-adjusted z-score is 0.0298. With GCCUCCCACUACUUUGAAATT against IL2RB, the median seed-adjusted z-score was 0.333. On to GAAGGUGUUUCAUACGAAUTT against SIPA1L1, for which the median seed-adjusted z-score was 0.0925.

As to GAAAUCUUCUUGAGUGUAATT against GPR141, the median seed-adjusted z-score is -0.777. As to CGAGUACUGUCUCAAGGUATT against TTC9B, the median seed-adjusted z-score was -0.272. As to GCUCCAGUCUCACUAAACATT against ZNF552, the median seed-adjusted z-score was 0.437. Under GCAAAGAUAGAAGAAGAUATT against DDI2 stands 1.27 (active); under GCCUCGUUCUGAAGACGAUTT against LIPC, 0.244. With GGAUCAUACUAGAAGACUATT against TREM1, the median seed-adjusted z-score was 0. Consider CUGAGAUACUGCAAGCUGATT against IL5RA, for which the median seed-adjusted z-score was -0.357.

As for CGGUAAUAGCAAUUCAGCATT against HEATR6, the median seed-adjusted z-score was 0. Next, CCCUGUCCUUAGCACUCUATT against GFI1B: 0.154; GGAUUUUUGAUUUUCCGAATT against TUBAL3: 1.05 (active); GGAAGGAUCAAACUACAAATT against AATF: 0.182. Next, GGAGGGACAAGAUCAACAATT against USF2: 0.352. Regarding GAAUUGGAAGAAGAUAUCATT against RHOBTB3, the median seed-adjusted z-score is 0.256.
